# Source: PubChem (several laboratories)
# E coli growth-1 = E. coli growth inhibition; OD600 absorbance (test concentration not listed); Escherichia coli growth, OD600, 23 h; active compounds read low; 330,000 compounds, 0.21% hits; AID 1053175;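 active = OD600 absorbance below the run mean of sample wells minus 3.6 SD, in any replicate, cut at about 0.56 in these data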
# PfHsp90 set2 = growth inhibition of yeast expressing Plasmodium Hsp90 | S. cerevisiae expressing PfHsp90, BacTiter-Glo ATP, 48 h; yeast lacking PDR1 and PDR3 efflux regulators | inhibition, % at 9.4 µM | 310,000 compounds, 0.32% hits;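 active = every replicate shows inhibition above about 80%, whatever the replicate mean, limit read from the data; inconclusive = mean inhibition reaches the set limit but some replicate falls short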
# AddAB inh = less growth of phage-infected E. coli with AddAB; E. coli expressing H. pylori AddAB, absorbance growth; inhibition, % at 11.9 µM; 330,000 compounds, 0.29% hits; AID 435030; in the data active = inhibition above about 12%
# E coli growth-2 = reduces bacterial viability in AddAB counter-screen | AID 449728 | inhibition, % at 11.9 µM | 330,000 compounds, 0.27% hits | E. coli V3065 growth, OD600 absorbance, 18 h;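 active = inhibition above the campaign's mean inhibition across all tested compounds plus 3 SD, cut at about 9.9% in these data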;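 note: uninfected addAB+ strain grown without phage in ampicillin broth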
# Tat export inh = E. coli Tat transport inhibition; E. coli MC4100 TorA-mCherry Tat export, fluorescence; inhibition, % at 10 µM; 340,000 compounds, 0.036% hits; AID 488895;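 active = mean replicate inhibition at least 50% and at least half of replicates individually reaching 50%; inconclusive = only one of the two criteria met; inactive = neither criterion met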;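 note: exported cargo escapes ClpAP degradation while cytoplasmic cargo is degraded and loses fluorescence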
# phage Ecoli inh = E. coli growth loss with phage present; growth absorbance; 360,000 compounds, 0.26% hits; inhibition, % at 11.9 µM; in the data active = inhibition above about 11%
# AddAB conf = confirmation screen: growth loss of phage-infected E. coli expressing H. pylori AddAB. AID 488942. 880 compounds, 64% hits. shares compounds with AddAB inh. inhibition, % at 11.9 µM. E. coli V3065 expressing H. pylori AddAB, T4 phage, OD; T4 phage with gene 2 nonsense mutations;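 active = mean inhibition above a set limit taken from the earlier primary screen, cut at about 13% in these data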;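 note: higher means less bacterial growth since AddAB block lets phage replicate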
# RecBCD counter = counter-screen: growth loss of RecBCD+ E. coli with mutant T4 phage; inhibition, % at 11.9 µM; shares compounds with AddAB inh; 880 compounds, 73% hits; E. coli V66 + mutant T4 phage, OD growth;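 active = mean inhibition above the mean of solvent-only control wells plus 3 SD, cut at about 4% in these data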;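 note: optical density read after an 18 h incubation at 37 °C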
# bact viab count = counter-screen for AddAB inhibitors: inhibitors of bacterial viability; absorbance (AddAB counterscreen); shares compounds with AddAB inh; 880 compounds, 35% hits; inhibition, % at 11.9 µM; in the data active = inhibition above about 25%
# RecBCD conf = confirmation: growth loss of phage-infected RecBCD+ E. coli (RecBCD inhibitor screen); shares compounds with phage Ecoli inh; E. coli V66 + T4 2- phage, growth OD; inhibition, % at 11.9 µM; 890 compounds, 45% hits; AID 651982;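 active = mean inhibition over triplicates exceeding the hit threshold derived in the original primary screen, cut at about 11% in these data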
# Ecoli viability = inhibits E. coli viability, flagging RecBCD hits as nonselective. shares compounds with phage Ecoli inh. absorbance (OD) growth. inhibition, % at 11.9 µM. 890 compounds, 29% hits. AID 651983; in the data active = inhibition above about 20%;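 note: E. coli strain V66 grown with compound alone and no phage infection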
# AddAB phage OD = growth loss of phage-infected AddAB E. coli, RecBCD counter-screen | shares compounds with phage Ecoli inh | E. coli expressing H. pylori AddAB + T4 phage, OD growth; gene 2 mutant T4, recBCD-deleted host | inhibition, % at 11.9 µM | 890 compounds, 45% hits;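 active = mean inhibition above the solvent-only control wells' mean plus 3 SD, cut at about 22% in these data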;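 note: higher means less bacterial growth from phage killing when AddAB is blocked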
# A number is an active result; . = inactive; ? = inconclusive; / = no result shown. Compounds with a hit are over-represented: about 0.69% of the library has one in this group of screens.
SMILES,E coli growth-1,PfHsp90 set2,AddAB inh,E coli growth-2,Tat export inh,phage Ecoli inh,AddAB conf,RecBCD counter,bact viab count,RecBCD conf,Ecoli viability,AddAB phage OD
CSc1ccccc1C(=O)Nc1nc2ccccc2[nH]1,.,.,.,.,.,.,/,/,/,/,/,/
O=C(Nc1nnc(-c2cccs2)o1)c1cccc(C(F)(F)F)c1,0.5,.,21,13,.,96,16,14,.,.,.,.
Cc1nnc(NCCc2ccccc2)c2ccccc12,.,.,18,15,.,13,.,8.5,.,.,.,.
S=c1nc[nH]c2nc[nH]c12,.,.,80,24,.,25,63,24,50,37,40,71
COc1cccc(/C=N/NC(=O)C(=O)Nc2ccccc2OC(F)(F)C(F)F)c1O,/,92,19,15,.,17,.,12,.,.,.,.
O=C(CNc1ccccc1)N/N=C/c1ccc([N+](=O)[O-])o1,/,/,17,16,.,12,84,12,28,.,.,59
COc1nsnc1NS(=O)(=O)c1ccc(NC(=S)NC(=O)c2cccnc2)cc1,0.062,.,59,54,.,47,70,31,42,27,23,45
CC(C)CC(NC(=O)c1nc[nH]c1C(=O)NCCCCCNC(=O)OC(C)(C)C)C(=O)OCc1ccccc1 (configuration not stated),.,/,/,/,/,/,/,/,/,/,/,/
CCC(Cc1ccccc1)=NNC(=O)c1cccc(Br)c1,.,/,/,/,/,/,/,/,/,/,/,/
O=C(CSCc1ccc([N+](=O)[O-])cc1)NN=Cc1ccncc1,.,/,/,/,/,/,/,/,/,/,/,/
COc1cccc(/C=N/NC(=O)c2ccc(-c3ccccc3)cc2)c1O,/,/,19,17,.,19,.,16,.,.,.,.
O=C(NCc1ccccc1)C(c1ccccc1)N(C(=O)c1csnn1)C1CC1 (configuration not stated),.,.,.,.,.,.,/,/,/,/,/,/
COc1ccc(N2CCN(C(=O)Cn3cncn3)CC2)cc1,.,.,.,.,.,.,/,/,/,/,/,/
CCN1CCN(C(=S)NC(=O)c2cc(OC)c(OC)c(OC)c2)CC1,.,.,.,.,.,.,/,/,/,/,/,/
CCCCCCNC(=O)c1cn(CC)c2cc(N3CCN(C)CC3)c(F)cc2c1=O,0.067,.,98,97,79,98,101,100,101,101,102,101
CCn1cc(C(=O)NCc2ccc3c(c2)OCO3)c(=O)c2cc(F)c(N3CCN(C)CC3)cc21,0.043,.,99,98,.,16,102,29,101,18,.,102
Cc1ccc(S(=O)(=O)Nc2nccs2)cc1[N+](=O)[O-],.,.,.,.,.,.,/,/,/,/,/,/
COc1cc(C=NO)c(Br)cc1OCC(=O)Nc1ccccc1C,.,/,/,/,/,/,/,/,/,/,/,/
CCN1C(=O)N/C(=C/c2ccc(C)o2)C1=O,.,.,.,.,.,.,/,/,/,/,/,/
CCn1cc(C(=O)NCC(C)C)c(=O)c2cc(F)c(N3CCN(C)CC3)cc21,0.075,/,99,100,/,87,100,100,101,90,101,102
O=C(NNC(=O)c1cc(-c2ccncc2)nc2ccccc12)c1ccccc1O,.,.,29,26,.,24,18,18,.,12,.,.
O=c1[nH]c(=O)n([C@H]2C[C@H](O)[C@@H](CO)O2)cc1F,/,.,100,84,.,87,81,69,77,79,79,91
COc1nsnc1NS(=O)(=O)c1ccc(NC(=S)NC(=O)c2ccncc2)cc1,0.068,.,74,62,.,29,76,24,34,14,.,33
COc1ccccc1/C=C/C=Nn1c(-c2ccccc2)n[nH]c1=S,.,/,/,/,/,/,/,/,/,/,/,/
COc1ccccc1N(O)C1CC(=O)N(c2ccc(Br)cc2)C1=O (configuration not stated),.,/,.,.,.,.,/,/,/,/,/,/
SMILES,E coli growth-1,PfHsp90 set2,AddAB inh,E coli growth-2,Tat export inh,phage Ecoli inh,AddAB conf,RecBCD counter,bact viab count,RecBCD conf,Ecoli viability,AddAB phage OD
Cc1ccc(C)c(NC(=O)NNC(=O)c2cc3ccccc3cc2O)c1,.,.,14,.,.,14,.,6.9,.,.,.,.
CCOC(=O)c1[nH]c2ccccc2c1NC(C)=O,.,.,.,.,.,.,/,/,/,/,/,/
O=C(O)CCCCCn1c(SCC(=O)c2ccc(O)c(O)c2)nc2ccsc2c1=O,.,.,.,.,.,.,/,/,/,/,/,/
CCCCCCn1cc(C(=O)OCC)c(=O)c2cc(F)c(F)cc21,.,.,.,.,.,.,/,/,/,/,/,/
CN1CCN(c2c(F)cc3c(=O)c(C(=O)O)cn4c3c2SCC4)CC1,0.047,.,98,98,.,98,102,101,103,102,104,103
O=[N+]([O-])c1cc(F)c2cccnc2c1O,0.083,.,53,54,.,40,50,49,41,53,53,48
CCOC(=O)c1cn(CC)c2cc(N3CCN(C)CC3)c(F)cc2c1=O,0.068,.,99,97,.,27,102,19,100,11,.,89
CCC(C)NC(=O)c1cn(CC)c2cc(N3CCN(C)CC3)c(F)cc2c1=O (configuration not stated),0.075,/,99,95,/,94,100,99,100,99,99,100
CC(C)n1c(C=CC(O)CC(O)CC(=O)O)c(-c2ccc(F)cc2)c2ccccc21 (configuration not stated),.,/,/,/,/,/,/,/,/,/,/,/
CCC(=O)NC(c1ccc(C)cc1)c1ccc2cccnc2c1O (configuration not stated),/,112,24,29,.,24,22,24,.,15,21,29
Cc1ccccc1OCC(=O)NN=Cc1ccc([N+](=O)[O-])o1,.,/,/,/,/,/,/,/,/,/,/,/
CCCC(=O)NC(c1ccc(N(C)C)cc1)c1ccc2cccnc2c1O (configuration not stated),/,.,31,28,.,26,25,22,.,17,24,29
Oc1cc(-c2ccncc2)cc2cccnc12,.,.,.,.,.,.,/,/,/,/,/,/
